The supplement of paper PMC3545927
Some of the results follow. The true hit rate is not given.

B1: HC1830 (peptide)
chain: CAVTPCSGSWAGNASASA
B2: FS-808 (peptide)
chain: CAKDSRFFRYAGNASASA
B3: FS-744 (peptide)
chain: CAAKAKRRRSAGNASASA
B4: FS-628 (peptide)
chain: CATAQRHRRYAGNASASA
B5: FS-1191 (peptide)
chain: CAEKAVERRSAGNASASA
B6: HC1280 (peptide)
chain: CAGNITRVESAGNASASA
B7: FS-1441 (peptide)
chain: CAYVSRLRRVAGNASASA
B8: FS-839 (peptide)
chain: CAPEARLRRVAGNASASA
B9: FS-853 (peptide)
chain: CARFARLRRVAGNASASA
B10: HC1985 (peptide)
chain: CALVCCSMSYAGNASASA
B11: HC970 (peptide)
chain: CAHGPTPLLYAGNASASA
B12: FS-2933 (peptide)
chain: CARGKRELRMAGNASASA
B13: FS-1950 (peptide)
chain: CARGKREAGLAGNASASA
B14: FS-2258 (peptide)
chain: CARFKKNAGLAGNASASA
B15: HC1521 (peptide)
chain: CAAACRAAGLAGNASASA
B16: FS-2209 (peptide)
chain: CARGKRFRPRAGNASASA
B17: HC171 (peptide)
chain: CADVKFPGGGAGNASASA
B18: HC464 (peptide)
chain: CACLVDYPYRAGNASASA
B19: FS-1549 (peptide)
chain: CAPPGRMCRVAGNASASA
B20: FS-838 (peptide)
chain: CAPCRRKPRDAGNASASA
B21: FS-1242 (peptide)
chain: CAPKRRKPRVAGNASASA
B22: FS-1575 (peptide)
chain: CATRGRQPRVAGNASASA
B23: FS-1056 (peptide)
chain: CAQKGRKPRDAGNASASA
B24: FS-752 (peptide)
chain: CACSRRKPRDAGNASASA
B25: FS-451 (peptide)
chain: CAKMQRAPRDAGNASASA
B26: HC2042 (peptide)
chain: CAVVQCSMSYAGNASASA
B27: HC1371 (peptide)
chain: CASMSYSWTGAGNASASA
B28: HC2066 (peptide)
chain: CAVVCCSMMYAGNASASA
B29: HC2328 (peptide)
chain: CAEWPCHRPSAGNASASA
B30: HC1149 (peptide)
chain: CALRDIWDWIAGNASASA
B31: HC322 (peptide)
chain: CAMMNWSPTTAGNASASA
B32: HC1643 (peptide)
chain: CALDLSGWFTAGNASASA
B33: HC1591 (peptide)
chain: CAQALDCEIYAGNASASA
B34: FS-1021 (peptide)
chain: CAKRGRKRRSAGNASASA
B35: FS-880 (peptide)
chain: CATKDRKRRSAGNASASA
B36: FS-629 (peptide)
chain: CATDDDFERSAGNASASA
B37: FS-727 (peptide)
chain: CATKDNFKRSAGNASASA
B38: FS-1093 (peptide)
chain: CATKADKRRSAGNASASA
B39: FS-909 (peptide)
chain: CAKRGREFRIAGNASASA
B40: FS-2198 (peptide)
chain: CARVTRYSNIAGNASASA
B41: HC2126 (peptide)
chain: CAEMVVCCSMAGNASASA
B42: HC42 (peptide)
chain: CATTPGSGSWAGNASASA
B43: HC2111 (peptide)
chain: CADDVVCCSMAGNASASA

Target: furin, P09958
Experiment: furin cleavage Z-score vs untreated control; higher = more cleavage, active = 3.5 or more, inactive = 1 or less, 8 variable residues between constant flanks
Summary of the method: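 Peptides 8 residues long, fused to a cDNA oligonucleotide, were fixed to magnetic beads by the N-terminus and exposed to purified furin. The 0.01 ml reactions contained 50 mM HEPES pH 7.5 with CaCl2 and NaCl at 1:10 enzyme:substrate and ran 7.5, 15 or 30 min. For the cleavage Z-score, log counts of sequenced released DNA were compared with furin-free reactions, lowess-adjusted and scaled by median absolute deviation.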

furin, P09958, sequence (P09958 whole entry): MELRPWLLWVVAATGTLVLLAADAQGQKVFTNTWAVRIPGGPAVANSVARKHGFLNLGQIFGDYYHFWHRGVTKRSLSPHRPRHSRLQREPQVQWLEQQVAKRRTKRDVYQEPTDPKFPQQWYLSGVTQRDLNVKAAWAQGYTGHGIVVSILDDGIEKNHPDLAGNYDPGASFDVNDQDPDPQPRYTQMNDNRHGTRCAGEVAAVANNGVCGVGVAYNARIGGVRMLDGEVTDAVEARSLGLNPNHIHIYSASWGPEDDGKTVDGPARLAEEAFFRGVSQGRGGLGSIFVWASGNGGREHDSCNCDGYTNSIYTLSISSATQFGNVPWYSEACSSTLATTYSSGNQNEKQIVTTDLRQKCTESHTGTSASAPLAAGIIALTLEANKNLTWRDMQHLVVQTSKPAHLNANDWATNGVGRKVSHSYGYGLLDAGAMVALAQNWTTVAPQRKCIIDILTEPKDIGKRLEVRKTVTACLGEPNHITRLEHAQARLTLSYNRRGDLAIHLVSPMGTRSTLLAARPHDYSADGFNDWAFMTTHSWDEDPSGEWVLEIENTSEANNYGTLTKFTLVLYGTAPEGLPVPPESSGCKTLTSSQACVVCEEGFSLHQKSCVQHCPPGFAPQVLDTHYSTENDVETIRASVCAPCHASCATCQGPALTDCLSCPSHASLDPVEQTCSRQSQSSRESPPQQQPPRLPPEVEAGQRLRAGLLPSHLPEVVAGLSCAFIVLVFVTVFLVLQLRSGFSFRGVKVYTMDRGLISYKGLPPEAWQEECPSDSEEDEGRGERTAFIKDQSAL

Sequence | furin cleavage Z-score (7.5 min) | furin cleavage Z-score (15 min) | furin cleavage Z-score (30 min)
B1 | -0.794 (inactive) | -0.739 (inactive) | -0.453 (inactive)
B2 | 0.318 (inactive) | -0.509 (inactive) | 1.08
B3 | 10.8 (active) | 11.8 (active) | 8.83 (active)
B4 | 8.01 (active) | 10.1 (active) | 9.56 (active)
B5 | 0.591 (inactive) | 2.02 | 0.505 (inactive)
B6 | -0.34 (inactive) | -0.548 (inactive) | 1.72
B7 | 4.8 (active) | 5.42 (active) | 4.8 (active)
B8 | 0.0356 (inactive) | 3.09 | 2.39
B9 | 4.92 (active) | 7.36 (active) | 5.85 (active)
B10 | -0.475 (inactive) | -0.242 (inactive) | 0.0858 (inactive)
B11 | -1.77 (inactive) | -1.23 (inactive) | -0.927 (inactive)
B12 | 7.15 (active) | 8.97 (active) | 10 (active)
B13 | 10.7 (active) | 12 (active) | 9.85 (active)
B14 | 0.96 (inactive) | -0.927 (inactive) | 0.128 (inactive)
B15 | -0.658 (inactive) | -1.9 (inactive) | -0.337 (inactive)
B16 | -0.464 (inactive) | 0.0565 (inactive) | 0.308 (inactive)
B17 | -0.433 (inactive) | -1.81 (inactive) | -2.39 (inactive)
B18 | -1.54 (inactive) | -2.22 (inactive) | 0.308 (inactive)
B19 | 0.819 (inactive) | 0.646 (inactive) | 1.21
B20 | 14.7 (active) | 14.2 (active) | 11.5 (active)
B21 | 8.95 (active) | 11.6 (active) | 8 (active)
B22 | 0.424 (inactive) | 0.857 (inactive) | 1.04

Sequence | furin cleavage Z-score (7.5 min) | furin cleavage Z-score (15 min) | furin cleavage Z-score (30 min)
B23 | 15 (active) | 14.9 (active) | 10.2 (active)
B24 | 11.2 (active) | 11.6 (active) | 9.05 (active)
B25 | -0.25 (inactive) | -0.389 (inactive) | -0.0248 (inactive)
B26 | 0.93 (inactive) | 0.804 (inactive) | 0.223 (inactive)
B27 | -1.4 (inactive) | -0.78 (inactive) | -0.275 (inactive)
B28 | 0.37 (inactive) | -1.1 (inactive) | -0.477 (inactive)
B29 | 2.33 | 0.752 (inactive) | 0.743 (inactive)
B30 | -0.31 (inactive) | 1.9 | 1.08
B31 | -3.83 (inactive) | 0.346 (inactive) | -1.29 (inactive)
B32 | 1.07 | 0.845 (inactive) | -0.793 (inactive)
B33 | -1.45 (inactive) | 0.168 (inactive) | -0.351 (inactive)
B34 | 13.5 (active) | 12.1 (active) | 11.2 (active)
B35 | 13.4 (active) | 13.2 (active) | 8.6 (active)
B36 | -0.626 (inactive) | -1.72 (inactive) | 0.0381 (inactive)
B37 | 2.99 | 1.62 | 3.93 (active)
B38 | 1.16 | -0.227 (inactive) | 0.33 (inactive)
B39 | 0.58 (inactive) | -0.852 (inactive) | -0.651 (inactive)
B40 | -0.808 (inactive) | -0.0709 (inactive) | 0.615 (inactive)
B41 | -1.21 (inactive) | -1.21 (inactive) | 0.778 (inactive)
B42 | -0.496 (inactive) | -0.533 (inactive) | -0.629 (inactive)
B43 | -0.752 (inactive) | 0.00684 (inactive) | -0.0395 (inactive)
